Tests used:
Details in all cases: Compound Concentration (nM):1000
MYLK4 = tested on: MYLK4
MYLK = tested on: MYLK
MYO3A = tested on: MYO3A
MYO3B = tested on: MYO3B
NDR1 = tested on: T1, NDR1
T1 construct: gene STK38

NDR2 = tested on: T2, NDR2
T2 construct: gene STK38L

NEK10 = tested on: NEK10
NEK11 = tested on: NEK11
NEK1 = tested on: NEK1
NEK2 = tested on: NEK2
NEK3 = tested on: NEK3
NEK4 = tested on: NEK4
NEK5 = tested on: NEK5
NEK6 = tested on: NEK6
NEK7 = tested on: NEK7
NEK9 = tested on: NEK9
NIK = tested on: T3, NIK
T3 construct: gene MAP3K14

NIM1 = tested on: T4, NIM1
T4 construct: gene MGC42105

NLK = tested on: NLK
OSR1 = tested on: T5, OSR1
T5 construct: gene OXSR1
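Note: KINOMEscan scanMAX binding as percent activity remaining versus control; lower means stronger binding.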

COc1ccc2c(-c3ccnc(Nc4cccc(OC(F)(F)F)c4)n3)cnn2n1 [GW810372X]
Percent Control (MYLK4): 60% | Percent Control (MYLK): 100% | Percent Control (MYO3A): 100% | Percent Control (MYO3B): 100% | Percent Control (NDR1): 100% | Percent Control (NDR2): 96% | Percent Control (NEK10): 100% | Percent Control (NEK11): 100% | Percent Control (NEK1): 85% | Percent Control (NEK2): 100% | Percent Control (NEK3): 22% | Percent Control (NEK4): 80% | Percent Control (NEK5): 7.6% | Percent Control (NEK6): 39% | Percent Control (NEK7): 3.6% | Percent Control (NEK9): 47% | Percent Control (NIK): 96% | Percent Control (NIM1): 77% | Percent Control (NLK): 81% | Percent Control (OSR1): 100%

O=C(Nc1n[nH]c2nc(-c3ccc(O)cc3)c(Br)cc12)C1CC1 [SB-725317]
Percent Control (MYLK4): 100% | Percent Control (MYLK): 56% | Percent Control (MYO3A): 48% | Percent Control (MYO3B): 100% | Percent Control (NDR1): 100% | Percent Control (NDR2): 100% | Percent Control (NEK10): 100% | Percent Control (NEK11): 100% | Percent Control (NEK1): 99% | Percent Control (NEK2): 100% | Percent Control (NEK3): 100% | Percent Control (NEK4): 88% | Percent Control (NEK5): 100% | Percent Control (NEK6): 100% | Percent Control (NEK7): 86% | Percent Control (NEK9): 98% | Percent Control (NIK): 100% | Percent Control (NIM1): 84% | Percent Control (NLK): 54% | Percent Control (OSR1): 100%

NS(=O)(=O)c1ccc(N/N=C2\C(=O)Nc3ccc(C(=O)NCCc4c[nH]cn4)cc32)cc1 [GW300660X]
Percent Control (MYLK4): 87% | Percent Control (MYLK): 79% | Percent Control (MYO3A): 100% | Percent Control (MYO3B): 100% | Percent Control (NDR1): 77% | Percent Control (NDR2): 100% | Percent Control (NEK10): 100% | Percent Control (NEK11): 100% | Percent Control (NEK1): 100% | Percent Control (NEK2): 100% | Percent Control (NEK3): 78% | Percent Control (NEK4): 80% | Percent Control (NEK5): 100% | Percent Control (NEK6): 100% | Percent Control (NEK7): 100% | Percent Control (NEK9): 100% | Percent Control (NIK): 74% | Percent Control (NIM1): 14% | Percent Control (NLK): 100% | Percent Control (OSR1): 100%

Cc1cc(O)cc(C)c1/C=C/c1cncc(C(N)=O)c1 [GW435821X]
Percent Control (MYLK4): 100% | Percent Control (MYLK): 97% | Percent Control (MYO3A): 100% | Percent Control (MYO3B): 100% | Percent Control (NDR1): 99% | Percent Control (NDR2): 100% | Percent Control (NEK10): 100% | Percent Control (NEK11): 100% | Percent Control (NEK1): 100% | Percent Control (NEK2): 100% | Percent Control (NEK3): 89% | Percent Control (NEK4): 86% | Percent Control (NEK5): 100% | Percent Control (NEK6): 100% | Percent Control (NEK7): 100% | Percent Control (NEK9): 100% | Percent Control (NIK): 100% | Percent Control (NIM1): 100% | Percent Control (NLK): 92% | Percent Control (OSR1): 100%

Cl.c1ccc(Cc2nc3ccc(Nc4ncnc5ccccc45)cc3[nH]2)cc1 [GR269666A]
Percent Control (MYLK4): 100% | Percent Control (MYLK): 100% | Percent Control (MYO3A): 100% | Percent Control (MYO3B): 100% | Percent Control (NDR1): 100% | Percent Control (NDR2): 100% | Percent Control (NEK10): 100% | Percent Control (NEK11): 100% | Percent Control (NEK1): 99% | Percent Control (NEK2): 100% | Percent Control (NEK3): 100% | Percent Control (NEK4): 100% | Percent Control (NEK5): 100% | Percent Control (NEK6): 100% | Percent Control (NEK7): 100% | Percent Control (NEK9): 100% | Percent Control (NIK): 100% | Percent Control (NIM1): 94% | Percent Control (NLK): 100% | Percent Control (OSR1): 100%

CCc1ccc(Oc2nccc(-c3c(-c4ccc(F)cc4)ncn3C3CCNCC3)n2)cc1 [SB-242719]
Percent Control (MYLK4): 98% | Percent Control (MYLK): 100% | Percent Control (MYO3A): 87% | Percent Control (MYO3B): 100% | Percent Control (NDR1): 92% | Percent Control (NDR2): 96% | Percent Control (NEK10): 99% | Percent Control (NEK11): 100% | Percent Control (NEK1): 100% | Percent Control (NEK2): 96% | Percent Control (NEK3): 100% | Percent Control (NEK4): 96% | Percent Control (NEK5): 100% | Percent Control (NEK6): 100% | Percent Control (NEK7): 100% | Percent Control (NEK9): 100% | Percent Control (NIK): 100% | Percent Control (NIM1): 83% | Percent Control (NLK): 25% | Percent Control (OSR1): 100%

NS(=O)(=O)c1ccc(N/N=C2\C(=O)Nc3ccc(-c4cnco4)cc32)cc1 [GW276655]
Percent Control (MYLK4): 49% | Percent Control (MYLK): 50% | Percent Control (MYO3A): 77% | Percent Control (MYO3B): 100% | Percent Control (NDR1): 67% | Percent Control (NDR2): 68% | Percent Control (NEK10): 89% | Percent Control (NEK11): 93% | Percent Control (NEK1): 71% | Percent Control (NEK2): 100% | Percent Control (NEK3): 96% | Percent Control (NEK4): 99% | Percent Control (NEK5): 72% | Percent Control (NEK6): 77% | Percent Control (NEK7): 82% | Percent Control (NEK9): 79% | Percent Control (NIK): 37% | Percent Control (NIM1): 84% | Percent Control (NLK): 100% | Percent Control (OSR1): 100%

CN1CCN(C(=O)c2ccc(NC(=O)Nc3ccc(N(C)c4ccnc(Nc5ccc(CS(C)(=O)=O)cc5)n4)cc3)cc2)CC1.Cl [GW830263A]
Percent Control (MYLK4): 98% | Percent Control (MYLK): 100% | Percent Control (MYO3A): 7% | Percent Control (MYO3B): 23% | Percent Control (NDR1): 54% | Percent Control (NDR2): 100% | Percent Control (NEK10): 94% | Percent Control (NEK11): 100% | Percent Control (NEK1): 63% | Percent Control (NEK2): 89% | Percent Control (NEK3): 66% | Percent Control (NEK4): 85% | Percent Control (NEK5): 82% | Percent Control (NEK6): 100% | Percent Control (NEK7): 93% | Percent Control (NEK9): 62% | Percent Control (NIK): 100% | Percent Control (NIM1): 99% | Percent Control (NLK): 80% | Percent Control (OSR1): 98%

Nc1ncnc2occ(-c3ccc(NC(=O)Nc4cc(C(F)(F)F)ccc4F)cc3)c12 [GW770249X]
Percent Control (MYLK4): 100% | Percent Control (MYLK): 100% | Percent Control (MYO3A): 9.7% | Percent Control (MYO3B): 15% | Percent Control (NDR1): 94% | Percent Control (NDR2): 100% | Percent Control (NEK10): 100% | Percent Control (NEK11): 100% | Percent Control (NEK1): 89% | Percent Control (NEK2): 77% | Percent Control (NEK3): 98% | Percent Control (NEK4): 71% | Percent Control (NEK5): 82% | Percent Control (NEK6): 100% | Percent Control (NEK7): 100% | Percent Control (NEK9): 38% | Percent Control (NIK): 100% | Percent Control (NIM1): 100% | Percent Control (NLK): 100% | Percent Control (OSR1): 100%

COC(=O)Nc1nc2ccc(Oc3ccc(NC(=O)Nc4cc(C(F)(F)F)ccc4F)cc3)cc2s1.Cl [GW693917A]
Percent Control (MYLK4): 93% | Percent Control (MYLK): 100% | Percent Control (MYO3A): 93% | Percent Control (MYO3B): 100% | Percent Control (NDR1): 86% | Percent Control (NDR2): 94% | Percent Control (NEK10): 90% | Percent Control (NEK11): 100% | Percent Control (NEK1): 94% | Percent Control (NEK2): 82% | Percent Control (NEK3): 87% | Percent Control (NEK4): 83% | Percent Control (NEK5): 76% | Percent Control (NEK6): 100% | Percent Control (NEK7): 100% | Percent Control (NEK9): 50% | Percent Control (NIK): 80% | Percent Control (NIM1): 79% | Percent Control (NLK): 95% | Percent Control (OSR1): 100%
